Assay outcomes (PubChem)
BRCA1 expr act: qHTS Assay to Identify Small Molecule Activators of BRCA1 Expression. MCF7-BRCA1-FFLuc reporter, luminescence, 48 h; response scale: scaled: vehicle 0%, 10 µM genistein 100%. Potency, µM (highest dose often 46.1 µM), inactives show at the top dose activation, hits mostly activators. 380,000 compounds, 1.1% hits. AID 624202, 2012; further: potency means the concentration at half of the fitted maximal effect; nearly all actives have a fitted effect of over 80% in size
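MCF7-BRCA1-FFLuc cells, 2000/well in phenol-red-free MEM, attached 2 h then treated 48 h at 37 C. Luciferase luminescence read 15 min after reagent; normalized to genistein maximum activation (10microM) and DMSO, concentration-response fitted.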
p53 reactivator: qHTS assay for re-activators of p53 using a Luc reporter; H1299 p53-A138V BP100-luciferase reporter, luminescence, 24 h; Potency, µM (highest dose often 92.2 µM), for inactives: at the highest dose activity change, positive = activation, actives largely listed as activators; 320,000 compounds, 0.063% hits; AID 504706, 2011; further: potency means the concentration at half of the fitted maximal effect; % of control where 0% means no effect; nearly all actives have a fitted effect of over 45% in size
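p53-null H1299 cells stably carrying temperature-sensitive p53-A138V and a BP100-luciferase reporter were pinned with compounds (4-point, 1:5 series) and held 24 hrs at 37 deg C. Luminescence was read 10 min after detection reagent.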
miR-21 reporter: qHTS Assay for Modulators of miRNAs and/orActivators of miR-21. HeLa miR-21 FLuc reporter, luciferase, 48 h. Potency, µM (highest dose often 38.3 µM), for inactives: at the top dose activity change, positive = activation, most hits filed as activators. 340,000 tested, under 10 active;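 further: % of control where 0% means no effect; miR-21 action dims this reporter so a rising signal means less miR-21 action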
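HeLa cells stably expressing CMV-driven firefly luciferase with a downstream miR-21 binding sequence, endogenously expressing miR-21, were treated with titrations (up to about 40uM final) for 48 hours at 37 degree Celsius. Luciferase luminescence was read after lysis.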
Anesthetic bind: qHTS Assay for Identification of Novel General Anesthetics; AID 485281, 2010; apoferritin/1-aminoanthracene competitive binding, fluorescence; 350,000 compounds, 0.074% hits; Ferritin light chain (Equus caballus), P02791; Potency, µM (series often up to 77.5 µM), for inactives: at the highest dose activity change, negative = displacement, actives largely listed as inhibitors; further: potency means the concentration at half of the fitted maximal effect; on the % scale 0 is the no-effect control and ±100 the full control effect; nearly all actives have a fitted effect of over 20% in size
Target sequence (P02791 2-175 limits assumed): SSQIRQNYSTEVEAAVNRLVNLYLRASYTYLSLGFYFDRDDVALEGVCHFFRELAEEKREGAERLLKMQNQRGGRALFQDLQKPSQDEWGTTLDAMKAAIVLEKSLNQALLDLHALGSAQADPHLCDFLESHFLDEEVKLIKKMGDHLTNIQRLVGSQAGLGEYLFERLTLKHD
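Read-out: endpoint 1-AMA fluorescence, excitation 380 nm and emission 535 nm, after compounds sit 10 min at room temperature with 10 uM horse-spleen apoferritin in 50% saturated 1-AMA/PBS. Values come from four-parameter Hill fits.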
Starred values were filed as active, the others as inactive; ? = inconclusive; nt = not tested or not shown. Only some compounds are listed: those with a hit (about 1.1% of all), similar ones and a draw of the others. The call rests on the fitted dose curve; in most records, active means well fitted curve in the direction sought with a large enough effect; inconclusive means small, poorly fitted or top-dose-only effect, or another doubt; inactive means no such curve, though single readings can be large; an effect the other way counts as inactive or inconclusive.

SMILES	BRCA1 expr act	p53 reactivator	miR-21 reporter	Anesthetic bind
COc1ccc(CNc2ccc([N+](=O)[O-])cn2)cc1	10µM*	?	-49%	7%
COc1ccc(S(=O)(=O)N2CCN(Cc3nc4ccc(C)cc4o3)CC2)cc1OC	nt	nt	0%	0%
O=C(CSc1ccccc1)Nc1ccc(N2CCOCC2)c(F)c1	7.9µM*	29%	-53%	-6%
CC[C@H](C)[C@@H](N)C(=O)NC[C@H]1O[C@@H](n2cnc3c(=O)[nH]c(N)nc32)[C@H](O)[C@@H]1O	0%	nt	nt	nt
Brc1ccc(-c2csc(-c3c[nH]c4ccccc34)n2)cc1	24%	45µM*	-47%	3%
CN1CCSc2ccc(C(=O)Nc3cc(F)ccc3F)cc21	13µM*	?	-55%	17%
Cc1ccc(S(=O)(=O)N2[C@@H](c3ccc(Br)cc3)C(C(=O)O)=C[C@H]2C(C)(C)C)cc1	6%	8%	nt	nt
COc1ccccc1C(=O)Nc1ccc2c(c1)nc(CCNC(C)=O)n2C	10µM*	?	-56%	4%
CN(C)c1ncnc2c1ncn2-c1ccccc1	11µM*	nt	nt	nt
Cc1ccc(OCc2cc(C(=O)N(CCO)Cc3cccs3)no2)cc1C	11µM*	1%	-54%	?
Cc1ccc(N2CC(O)=C(c3ccccc3)C2=N)cc1	13%	3%	-26%	-8%
O=C(NC(=S)NC1CCCCCC1)c1cncc(Br)c1	11µM*	?	-71%	-20%
COC(=O)[C@]1(Cc2ccccc2)N[C@H](CN(C)C(=O)Nc2ccc(C)cc2)[C@@H]2C(=O)N(C)C(=O)[C@@H]21	-3%	0%	nt	nt
S=C(NCc1cccc(Cl)c1)NCc1ccco1	9%	-11%	1%	-3%
COc1ccccc1-c1cncnc1NCCc1cnc[nH]1	nt	nt	nt	2%
CCOC(=O)CNc1ncnc2c1nnn2C	nt	nt	-1%	-14%
O=C(Nc1ccc2c(c1)OCO2)c1ccc2sc([C@H]3C[C@H](O)[C@@H](CO)O3)nc2c1	8.9µM*	nt	nt	nt
O=C(Nc1ccc2nc(-c3ccc(Br)o3)[nH]c2c1)c1cccs1	10µM*	28%	-12%	22%
c1ccc(CSCc2cn3ccsc3n2)cc1	8.9µM*	?	-54%	4%
Cc1ccc(NC(=O)CSc2ncc3ccccn23)cc1	-1%	13%	-42%	-14%
Fc1ccc(COc2ccc(/C=N/n3cnnc3)cc2)cc1	16µM*	?	-37%	?
CCc1nnc(NC(=O)c2ccc(OC)c(S(=O)(=O)N3CCCC3)c2)s1	-19%	-7%	nt	nt
CSc1ccccc1OCc1cc(C(=O)N2CCN(c3ccccc3)CC2C)no1 (stereo unspecified)	13µM*	22%	-30%	-7%
Cc1csc(SCC(=O)Nc2nccs2)n1	-5%	1%	nt	nt
CCOC(=O)c1cc2c(=O)c3cc(C)ccc3oc2nc1C	11µM*	?	-64%	-3%
SMILES	BRCA1 expr act	p53 reactivator	miR-21 reporter	Anesthetic bind
Cc1ccc2cccc(NC(=O)COc3ccccc3[N+](=O)[O-])c2n1	nt	nt	-2%	-19%
O/N=C/c1ccccc1OCc1ccccc1Cl	-4%	9%	-10%	?
O=C(COC(=O)CC12CC3CC(CC(C3)C1)C2)Nc1ncc(Cl)cc1Cl	-26%	-4%	-5%	20µM*
COc1ccc(C2CC(c3ccc(C)o3)=NN2C(C)=O)cc1 (stereo unspecified)	6.3µM*	?	-74%	-9%
COc1cccc(C(=O)NCCC2=CCCCC2)c1	?	16%	-25%	28µM*
CCCC(=O)n1nc(-c2ccco2)nc1SCc1ccccc1	?	?	-50%	?
CC1(C)C(=O)OC(C(=O)c2ccc(C(C)(C)C)cc2)C(C)(C)C1=O (stereo unspecified)	2%	-1%	-11%	20µM*
CCCc1c(C)c2ccc(OCC(C)=O)cc2oc1=O	5.6µM*	?	-47%	-11%
CCCOc1ccc(CN2C(=O)C(=O)c3cccc(C)c32)cc1	nt	nt	?	32µM*
Cn1c(SCc2ccccc2)nnc1-c1ccc2c(c1)OCO2	6.3µM*	?	-55%	-8%
C[C@H](CO)N1C[C@H](C)[C@@H](CN(C)S(=O)(=O)c2ccc(Oc3ccccc3)cc2)OCc2cnnn2CCCC1=O	2%	nt	nt	nt
COc1ccc(-c2csc(NC(=O)CC(C)C)n2)cc1	8.9µM*	?	-21%	-9%
O=[N+]([O-])c1ccc2cc[nH]c2c1	26%	nt	nt	nt
CCOC(=O)c1ccc(N/C=C\C(=O)c2cccc(OC)c2)cc1	3.5µM*	?	-53%	-1%
O=C(CSc1ccccc1F)Nc1ccc(N2CCOCC2)cc1	5.6µM*	?	nt	nt
Cc1c(C)c2ccc(OCC(=O)c3ccccc3)cc2oc1=O	6.3µM*	11%	-20%	-6%
CCN(CC)c1ccc(C=C2C(=O)OC(c3ccccc3)OC2=O)cc1 (stereo unspecified)	23%	-1%	1%	-15%
COc1ccc(CNC(=O)c2cccs2)cc1	9%	-2%	-6%	-5%
Cc1ccc(S(=O)(=O)N2CCN(C(=O)CN(Cc3ccco3)Cc3cccs3)CC2)cc1	-3%	nt	nt	nt
CC(=O)c1ccc(OCc2cc(C(=O)N(C)Cc3ccccn3)no2)cc1	?	23%	-50%	-23%
COc1ccc(CN(C(=O)c2snc(C(N)=O)c2N)C(C(=O)NC2CCCC2)c2cc(OC)ccc2OC)cc1 (stereo unspecified)	-26%	-8%	2%	7%
COc1ccc(S(=O)(=O)N2CCCCCC2)cc1C(=O)N1CCN(C(C)=O)CC1	2%	nt	nt	nt
CCCc1cc(=O)[nH]c(SCc2nc(-c3ccccc3)no2)n1	nt	nt	-7%	27%
O=C(NCCc1ccccc1)c1ccc(-c2cccnc2)c2ccoc12	7.1µM*	nt	nt	nt
Cc1cc(C)nc(N/N=C/C(Cl)=C/c2ccccc2)n1	10µM*	17%	-46%	-9%
SMILES	BRCA1 expr act	p53 reactivator	miR-21 reporter	Anesthetic bind
CCSc1nnc(NC(=O)c2csc(C)c2)s1	5µM*	?	-35%	4%
Cc1ccc(F)c(C(=O)N2CCCC(C)(C(=O)NS(=O)(=O)C3CC3)C2)c1F (stereo unspecified)	0%	nt	nt	nt
COC(=O)[C@H]1C[C@@H](c2ccccc2)[C@H](C)C1(C)C	6%	7%	nt	nt
Cc1csc(SCC(=O)Nc2sccc2C(N)=O)n1	6.3µM*	4%	-50%	-9%
COC(=O)c1ccc(NC(=O)Nc2ccc3c(c2)nc(C)n3C)cc1	?	8%	-23%	-9%
O/N=C/c1ccccc1OCc1ccc(Cl)cc1	11µM*	9%	-38%	?
